Screening results from PubChem.
An excerpt weighted towards active compounds, which were near 9.4% of everything screened.
AMA1 RON2 block: disrupts binding of P. falciparum AMA1 to RON2 | AlphaScreen AMA1-biotinylated RON2 peptide binding | Potency, µM (series often up to 58.2 µM), actives largely listed as inhibitors | 360,000 compounds, 0.2% hits | AID 720542; also: nearly all actives have a fitted effect of over 45% in size
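AMA1 (3D7) with his tag at 25 nM final met compounds first, then biotinylated RON2 peptide at 25 nM; detection used donor plus acceptor beads, 10 µg/mL apiece, read by AlphaScreen after 30 min at room temperature.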
Pf growth 48h: inhibits P. falciparum growth in the first generation, 48 h | P. falciparum luciferase growth in erythrocytes, 48 h | Potency, µM (top dose mostly 28.7 µM), usual class: inhibitors | 310,000 compounds, 5.9% hits | AID 504832
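Growth was read as firefly luciferase luminescence after a 48 h, 37 C, 5% CO2 exposure of compounds to reporter-bearing P. falciparum cultures (0.1% parasitemia, 2% hematocrit final) in Albumax-supplemented RPMI 1640.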
SARS PLpro yeast: SARS-CoV PLP inhibition in yeast. 330,000 compounds, 0.19% hits. Potency, µM (top dose mostly 32.9 µM), actives largely listed as activators. S. cerevisiae expressing SARS-CoV PLpro, growth rescue; calls by dose curve; also: nearly all actives have a fitted effect of over 55% in size
Pf growth 96h: inhibits malaria parasite growth, 96 h; Potency, µM (highest dose often 28.7 µM), usual class: inhibitors; 320,000 compounds, 6.9% hits; P. falciparum luciferase reporter growth, 96 h
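Cell-based qHTS: luciferase-tagged P. falciparum in erythrocytes (2% hematocrit, 0.05% parasitemia final) incubated with compounds for 96 hours, 37 C, 5% CO2; luciferase detection reagent then added and luminescence measured.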
A number is an active result; – = inactive; ? = inconclusive; · = no result given; [ ] = another dose, or the depositor's remark. Unless noted, calls follow the shape of the dose curve; as a rule, active = well fitted curve in the direction sought with a large enough effect; inconclusive = small, poorly fitted or top-dose-only effect, or another doubt; inactive = no such curve, though single readings can be large; an effect the other way counts as inactive or inconclusive.

SMILES	AMA1 RON2 block	Pf growth 48h	SARS PLpro yeast	Pf growth 96h
CC(C)N1CCN(c2ccc(OC[C@H]3CO[C@](Cn4cncn4)(c4ccc(Cl)cc4Cl)O3)cc2)CC1	–	13.1µM	·	9.28µM
CCCCC(=O)N(c1ccc(C(=O)O)cc1)c1nc(-c2ccc(Cl)cc2)c(CC)s1	–	2.33µM	–	?
C=CCn1c(O)c(N=NC(=S)Nc2ccccc2F)c2cc(S(=O)(=O)N3CCOCC3)ccc21	–	6.57µM	–	–
CSc1nc(N(C)NC(=O)c2ccc(F)cc2)c2ccccc2n1	–	2.1µM	–	2.3µM
COc1cc(CNCCCN2CCOCC2)ccc1OCC(=O)Nc1cccc(C(F)(F)F)c1	–	1.85µM	–	?
O=C(Nc1ccc(S(=O)(=O)N2CCCC2)cc1)c1ccc(CN2CCc3ccccc3C2)cc1	–	?	–	–
O=C(N1CCCCC1)N1CCN(C(=O)N(c2ccccc2)c2ccccc2)CC1	–	–	–	·
Cc1ccccc1C1c2[nH]c3ccccc3c2CCN1C(=O)c1ccc(=O)n(C)n1 (configuration not stated)	–	?	–	13.1µM
COc1ccc(NC(=O)N2CCNC(=O)C2CC(=O)Nc2ccc(F)cc2)cc1 (configuration not stated)	–	–	–	–
CCOC(=O)c1sc(=S)n(-c2ccc(C)cc2)c1SC	–	1.17µM	–	0.465µM
Fc1ccc(-c2csc(=S)[nH]2)cc1	–	–[5.75 µM]	–	–
Cc1cccc(NS(=O)(=O)c2cccc(C(=O)NCC(c3ccco3)N3CCCCC3)c2)c1 (configuration not stated)	–	?	·	15µM
CN(C)c1oc(-c2ccccc2Cl)nc1S(=O)(=O)c1ccccc1	–	·	–	6.6µM
CCOC(=O)N1CCN(S(=O)(=O)c2ccc(C(=O)Nc3sc4c(c3C(N)=O)CC(C)(C)NC4(C)C)cc2)CC1	–	11.7µM	–	?
O=C(NCCc1ccccc1)c1ccc(=O)[nH]c1	–	–	–	–
CCc1nc(SCC(=O)Nc2ccccc2OC)c2c(C)c(C)sc2n1	–	13µM	–	–
Cc1nnc(NCCc2ccccc2)c2ccccc12	–	–	–	–
COc1ccc(CNc2oc(COc3ccccc3Cl)nc2C#N)cc1	–	·	–	1.47µM
COc1ccc(-c2noc(N3CCCC(C(=O)Nc4ccc(F)cc4F)C3)n2)cc1 (configuration not stated)	–	–	–	9.28µM
COc1ccc(-c2noc(N3CCC(C(=O)Nc4ccc(F)cc4)CC3)n2)cc1	–	–	–	–
O=S(=O)(Nc1nc2ccccc2nc1-[n+]1ccccc1)c1ccc(Cl)cc1	–	–	–	?
O=[As](O)(O)c1ccc(N=Nc2ccc(O)cc2)cc1	–	?	–	2.9µM
COc1ccc(Br)cc1/C=N/NC(=O)c1ccc2nc[nH]c2c1	–	–	–	–
CCCCn1c(=O)c(-[n+]2ccccc2)c([O-])c2ccccc21	–	·	–	–
Cc1ccc(-c2cn3cccnc3n2)cc1NC(=O)c1ccc(Br)o1	–	–	–	?
SMILES	AMA1 RON2 block	Pf growth 48h	SARS PLpro yeast	Pf growth 96h
CCOC(=O)c1c(NC(=O)c2ccoc2C)sc(C)c1C	–	–	–	·
CCOc1ccc(NC(=O)CSc2nnc(C3CC3)n2C2CC2)cc1	–[11.6 µM]	–	–	–
Cc1cc(C)c2nc(/N=C(\N)NC(=O)Nc3ccccc3)nc(C)c2c1	–	1.85µM	–	13.1µM
CC(=O)c1ccc(NC(=O)CSCCO)cc1	–	–	–	·
CC(C)(C)NC(=O)CN1C(=O)c2cccc3cccc1c23	–	·	·	·
Cc1cc(/C=C(\C#N)c2nc3ccccc3[nH]2)c(C)n1C	–	–	–	–
CCOC(=O)C1CCCN(C(=O)c2ccc3c(c2)OCO3)C1 (configuration not stated)	–	–	–	·
CCCCNC(=O)c1cc(-c2ccc(OC)c(OC)c2)on1	–	·	–	3.3µM
CC[C@H]1OC(=O)[C@H](C)[C@@H](O[C@H]2C[C@@](C)(OC)[C@@H](O)[C@H](C)O2)[C@H](C)[C@@H](O[C@@H]2O[C@H](C)C[C@H](N(C)C)[C@H]2O)[C@](C)(O)C[C@@H](C)C(=O)[C@H](C)[C@@H](O)[C@]1(C)O	–	–	–	?
CC(C)C(c1nnnn1CC1CCCO1)N1CCN(C2CCCC2)CC1 (configuration not stated)	–	–	–	13µM
CCOc1ccc(CNc2ccc(N3CCN(Cc4ccccc4)CC3)cc2)cc1	–	–	–	9.3µM
CCOc1ccc(CN2CCCC(CO)(Cc3ccccc3F)C2)cc1 (configuration not stated)	–	?	–	–
CN(C)S(=O)(=O)c1cc(NC(=O)c2cc(=O)c3ccccc3o2)ccc1Cl	–	10.4µM	–	?
Cc1ccc(N(CC(=O)NCc2ccco2)S(=O)(=O)c2ccccc2)cc1	–	13.1µM	–	–
CCc1sc(N(C(=O)Cc2ccccc2)c2ccccc2)nc1-c1ccccc1	–	13.1µM	–	·
Cc1cc(C)c(C(=O)OCc2csc(CC(=O)Nc3ccccc3C)n2)c(C)c1	–	?	–	?
COc1ccc(CNCCC(c2ccc(F)cc2)c2ccc(OC(C)C)cc2)cc1OC (configuration not stated)	–	13.1µM	–	11.7µM
Cc1ccc2c(CN3CC(C)CC(C)C3)cc(=O)oc2c1C (configuration not stated)	–	?	–	14.7µM
Cc1ccc(-c2nn(-c3ccccc3)cc2CN(Cc2ccccc2)C(=O)c2ccco2)o1	–	·	–	11.7µM
COc1ccc(S(=O)(=O)N2CCN(Cc3cccc(Cl)c3)CC2)cc1	–	–	–	–
COc1ccccc1NS(=O)(=O)c1cccc(C(=O)NCC(c2ccccc2OC)N2CCCC2)c1 (configuration not stated)	–	8.3µM	–	?
CCOC(=O)c1c(NC(=O)c2ccc(C)cc2)sc2c1CC(C)(C)NC2(C)C	·	–	–	–
CCOC(=O)c1cc(-c2ccccc2)sc1NC(=O)C(C)N1C(=O)NC(C)(c2ccc(Cl)cc2)C1=O (configuration not stated)	–	·	–	9.28µM
Nc1nc(N)nc(-c2cc(Cl)ccc2Cl)n1	–	–	·	8.49µM
Cc1ccc(NC(=O)Cn2cc(C=O)c3ccccc32)cc1C	–	–	–	–
SMILES	AMA1 RON2 block	Pf growth 48h	SARS PLpro yeast	Pf growth 96h
COc1ccc(-c2csc(NC3=NCCCCC3)n2)cc1	–	–	–	–
Cc1cc(N2CCN(c3ccccc3)CC2)n2cc(-c3ccccc3)nc2n1	–	?	–	7.4µM
ClC(/C=N/n1cnnc1)=C/c1ccccc1	–	12µM	–	12µM
COC(=O)C1=C(c2ccc(OCc3ccccc3)cc2)C[C@@H]2CC[C@H]1N2C(=O)NCCCCc1ccccc1	–	·	·	·
CCCC(=O)N/C(N)=N/c1nc(C)c2ccccc2n1	–	?	–	1.85µM
COc1ccc2c(c1)c(CC(=O)NCc1cc([N+](=O)[O-])ccc1O)c(C)n2C(=O)c1ccc(Cl)cc1	–	?	–	5.86µM
Cc1cc(C)[n+](C2C3CC4CC(C3)CC2C4)o1 (configuration not stated)	–	?	–	1.85µM
COc1cc(O)c(C(CC(=O)N2CCOCC2)c2ccc(N(C)C)cc2)c(OC)c1 (configuration not stated)	–	?	–	–
Cc1onc(-c2ccc(Cl)cc2Cl)c1-c1csc(N/N=C/c2ccccc2)n1	–	3.7µM	–	?
Cc1ccc(-c2noc(CSc3nnc(Cc4ccccc4)n3-c3ccc(Cl)cc3)n2)cc1	–	·	–	9.28µM
NC(=O)C1CCC(NC(=O)OCc2ccccc2)CC1 (configuration not stated)	–	–	–	6.6µM
CC(C)NC(=O)CSc1nc(Cc2cccs2)nc2ccccc12	–	?	–	?
